Compound activity as filed in PubChem BioAssay.
This is a sample that favours compounds with a hit; in the whole collection about 4.1% have one here.
hcDAF-12 act – H. contortus DAF-12 activation, primary screen | HEK293 hcDAF-12 lit1-tk-luc reporter, luminescence; 0% DMSO, 100% Δ7-dafachronic acid | activation, % at 6.8 µM | 370,000 tested, 1.4% active | AID 652067;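 active = activation above the mean of all tested compounds plus 3 SD, cut at about 5.5% in these data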;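 also: 100% = response to 3 µM Δ7-dafachronic acid high control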
DAX1 inh-1 – blocks DAX1 repression of SF-1 activated StAR promoter. inhibition, % at 6.8 µM. HEK293T StAR-luciferase reporter, SF-1/DAX-1 repression relief. 370,000 tested, 1.1% active;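 active = inhibition above the mean over all tested compounds plus 3 SD, cut at about 3.6% in these data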;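 also: 0% = DAX-1 cells with DMSO and 100% = cells lacking DAX-1 with DMSO; higher inhibition means more luminescence from relief of DAX-1 repression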
DAX1 inh-2 – inhibitors of human orphan nuclear receptor DAX1 (NR0B1) | P51843 | HEK293 Gal4-DAX1 luciferase reporter, luminescence | inhibition, % at 6.75 µM | 340,000 tested, 0.99% active | AID 504766;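 active = inhibition above the mean over all tested compounds plus 3 SD, cut at about 4.2% in these data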;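 also: 0% = DAX1-transfected cells with DMSO and 100% = empty-vector control cells with DMSO; inhibition shows as a rise in luminescence from relieved DAX1 repression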
Target sequence (P51843 207-470 limits assumed): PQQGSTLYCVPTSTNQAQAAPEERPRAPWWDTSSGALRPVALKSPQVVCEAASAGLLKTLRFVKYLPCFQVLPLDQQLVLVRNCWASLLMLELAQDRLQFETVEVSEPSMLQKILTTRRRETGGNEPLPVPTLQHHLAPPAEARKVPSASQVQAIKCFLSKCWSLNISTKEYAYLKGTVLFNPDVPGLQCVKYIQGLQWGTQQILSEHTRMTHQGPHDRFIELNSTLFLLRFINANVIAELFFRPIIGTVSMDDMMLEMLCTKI
ssDAF12 agonist – activates DAF-12 receptor from parasite S. stercoralis. HEK293 ssDAF-12/GRIP1 lit1-tk-luc reporter, luminescence; % of 3 µM dafachronic acid response. activation, % at 6.8 µM. 370,000 tested, 1% active. AID 652126;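 active = activation above the mean over all tested compounds plus 3 SD, cut at about 0.9% in these data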;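 also: 0% = DMSO-only wells and 100% = 3 µM delta7-dafachronic acid wells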
hgDAF12 agonist – activates the H. glycines DAF-12 receptor ligand-binding domain | HEK293 GAL4-hgDAF12 UAS-luciferase reporter, agonist luminescence; normalized to butyrate control | activation, % at 6.8 µM | 370,000 tested, 1.8% active | AID 687014;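 active = activation above a cutoff set at the mean of all screened compounds plus 3 SD, cut at about 10% in these data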;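 also: 0% = DMSO wells and 100% = sodium butyrate wells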
LXRb hcDAF ctr – LXR-beta agonism as hcDAF-12 counter-screen; shares compounds with hcDAF-12 act; HEK293 Gal4-LXR tk-luc reporter, luminescence, 24 h; normalized: DMSO 0%, positive control 100%; activation, % at 6.8 µM; 3,400 tested, under 10 active; AID 743027;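 active = mean percent activation of the reporter above a cutoff set as the average over tested compounds plus their standard deviation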
Target sequence (P55055 whole entry, looked up, the tested form may be a part): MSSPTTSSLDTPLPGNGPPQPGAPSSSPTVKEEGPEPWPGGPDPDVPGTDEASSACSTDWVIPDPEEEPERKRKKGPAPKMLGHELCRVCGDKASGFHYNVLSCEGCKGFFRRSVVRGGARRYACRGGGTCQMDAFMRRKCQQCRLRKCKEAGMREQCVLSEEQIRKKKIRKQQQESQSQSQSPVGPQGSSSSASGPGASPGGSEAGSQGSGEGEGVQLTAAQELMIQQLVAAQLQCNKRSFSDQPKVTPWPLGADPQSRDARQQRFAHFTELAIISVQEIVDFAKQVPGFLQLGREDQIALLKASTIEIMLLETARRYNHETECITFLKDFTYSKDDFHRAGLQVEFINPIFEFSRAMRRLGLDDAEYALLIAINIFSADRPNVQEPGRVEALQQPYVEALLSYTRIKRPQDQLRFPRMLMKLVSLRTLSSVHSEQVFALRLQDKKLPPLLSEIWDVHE
hcDAF12 ag – confirmation of H. contortus DAF-12 agonists; 3,400 tested, 61% active; activation, % at 6.8 µM; HEK293 hcDAF-12 lit1-tk-luc reporter, luminescence; % of Δ7-dafachronic acid response; shares compounds with hcDAF-12 act;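 active = mean activation across triplicate tests above the threshold derived from the earlier primary screen, cut at about 5.5% in these data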;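 also: 0% = DMSO only wells and 100% = 3 µM Δ7-dafachronic acid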
An asterisk follows results filed as active.

Results for N#Cc1cccc(NC(=O)COC(=O)CCc2ccc(S(=O)(=O)N3CCOCC3)cc2)c1 ?
hcDAF-12 act: 0.5; DAX1 inh-1: 0.7; DAX1 inh-2: -0.4; ssDAF12 agonist: 0.8; hgDAF12 agonist: 0.3

Results for COC(=O)[C@]12C[C@H](CC(=O)N3CCOCC3)C(=O)N(CCC3=CCCCC3)C1=C[C@H](C(C)C)O[C@@H]2C1CC1 ?
hcDAF-12 act: -2.0; DAX1 inh-1: -0.9; ssDAF12 agonist: -1.4; hgDAF12 agonist: -0.7

Results for O=C(/C=C/c1ccc(F)cc1)NCCC1=CCCCC1 ?
hcDAF-12 act: 2.2; DAX1 inh-1: 1.0; DAX1 inh-2: -0.1; ssDAF12 agonist: -0.6; hgDAF12 agonist: 9.2

What do the screens show for `C/C(=N\Nc1ccccc1[N+](=O)[O-])c1ccccc1O`?
hcDAF-12 act: 6.9*; DAX1 inh-1: 0.5; DAX1 inh-2: 4.4*; ssDAF12 agonist: -0.2; hgDAF12 agonist: 5.6; LXRb hcDAF ctr: 1.4; hcDAF12 ag: 14.4*

How did O/C(=C\c1ccc2ccccc2n1)c1ccncc1 do in these assays?
hcDAF-12 act: 8.6*; DAX1 inh-1: 3.6; DAX1 inh-2: 2.3; ssDAF12 agonist: 1.2*; hgDAF12 agonist: 11.8*; LXRb hcDAF ctr: 1.4; hcDAF12 ag: 11.9*

How did C=CCN1C=CC(=CC=C(C#N)C#N)C=C1 do in these assays?
hcDAF-12 act: 8.5*; DAX1 inh-1: 1.1; DAX1 inh-2: 4.5*; ssDAF12 agonist: 0.3; hgDAF12 agonist: 4.4; LXRb hcDAF ctr: -0.1; hcDAF12 ag: 2.5

Results for Cc1cccn2c(=O)c(/C=C(\C#N)S(=O)(=O)c3ccccc3)c(N3CCN(c4ccccc4)CC3)nc12 ?
hcDAF-12 act: 6.7*; DAX1 inh-1: 0.7; DAX1 inh-2: -0.2; ssDAF12 agonist: -0.7; hgDAF12 agonist: 0.3; LXRb hcDAF ctr: -0.4; hcDAF12 ag: 1.3

Results for OCCCCCN=c1cc(-c2ccccc2)oc2ccc(Cl)cc12 ?
hcDAF-12 act: 5.3; DAX1 inh-1: 0.6; DAX1 inh-2: 2.1; ssDAF12 agonist: -0.5; hgDAF12 agonist: 9.0

What do the screens show for `CCN(CC)CCn1nc2c3c(cccc3c1=O)-c1ccccc1-2`?
hcDAF-12 act: 11.4*; DAX1 inh-1: -2.9; DAX1 inh-2: -2.3; ssDAF12 agonist: 22.6*; hgDAF12 agonist: -6.5; LXRb hcDAF ctr: 0.4; hcDAF12 ag: 9.5*

How did CN(CC(=O)Oc1ccc(-c2nnco2)cc1)S(=O)(=O)c1ccc(F)cc1 do in these assays?
hcDAF-12 act: 0.7; DAX1 inh-1: 2.1; DAX1 inh-2: 2.1; ssDAF12 agonist: 0.1; hgDAF12 agonist: -1.2

Results for CC(C)Oc1ccc(C(=O)Nc2nc3ccccc3[nH]2)cc1 ?
hcDAF-12 act: 8.7*; DAX1 inh-1: 1.4; DAX1 inh-2: -2.1; ssDAF12 agonist: -0.2; hgDAF12 agonist: 2.1; LXRb hcDAF ctr: 0.2; hcDAF12 ag: -0.7

How did COc1ccc(C2Nc3ccccc3C(=O)N2c2ccc(C)cc2)cc1COc1ccccn1 (stereo unspecified) do in these assays?
hcDAF-12 act: 6.9*; DAX1 inh-1: 3.6*; DAX1 inh-2: -1.1; ssDAF12 agonist: 0.5; hgDAF12 agonist: 7.5; LXRb hcDAF ctr: 0.6; hcDAF12 ag: 8.7*

How did COc1ccc2c(c1)[nH]c1c(=O)n(N)cnc12 do in these assays?
hcDAF-12 act: 9.7*; DAX1 inh-1: 0.8; DAX1 inh-2: 5.7*; ssDAF12 agonist: 0.8; hgDAF12 agonist: 0.8; LXRb hcDAF ctr: -0.1; hcDAF12 ag: 6.4*

Results for CC(C)c1ccc(NC(=O)[C@@H]2CCC(=O)N2C2OC(=O)c3ccccc32)cc1 (stereo partly specified) ?
hcDAF-12 act: 7.4*; DAX1 inh-1: 2.7; DAX1 inh-2: 4.0; ssDAF12 agonist: -0.2; hgDAF12 agonist: 7.0; LXRb hcDAF ctr: 0.3; hcDAF12 ag: 5.2

What do the screens show for `O=C(CCc1ccccc1)NNC(=O)Cc1ccc(Cl)cc1`?
hcDAF-12 act: -0.5; DAX1 inh-1: 0.1; DAX1 inh-2: -0.8; ssDAF12 agonist: -0.9; hgDAF12 agonist: 3.1

What do the screens show for `CSc1cccc(NC(=O)c2cccc3cccnc23)c1`?
hcDAF-12 act: 11.9*; DAX1 inh-1: 0.7; DAX1 inh-2: 1.5; ssDAF12 agonist: 2.3*; hgDAF12 agonist: 10.6*; LXRb hcDAF ctr: 0.6; hcDAF12 ag: 8.5*

What do the screens show for `COc1ccccc1C(=O)Nc1ccc2ccccc2c1`?
hcDAF-12 act: 20.3*; DAX1 inh-1: 1.3; DAX1 inh-2: 3.4; ssDAF12 agonist: 1.6*; hgDAF12 agonist: 13.8*; LXRb hcDAF ctr: 0.9; hcDAF12 ag: 12.1*

What do the screens show for `N#CC(C#N)=Cc1cc2ccccc2nc1N1CCCCC1`?
hcDAF-12 act: 7.1*; DAX1 inh-1: -0.2; DAX1 inh-2: 0.2; ssDAF12 agonist: 0.4; hgDAF12 agonist: 0.5; LXRb hcDAF ctr: -0.2; hcDAF12 ag: 0.8

Results for C/C(CCc1ccco1)=N/NC(=O)CCC(=O)Nc1ccc(Br)cc1 ?
hcDAF-12 act: -0.1; DAX1 inh-1: -0.1; DAX1 inh-2: -1.2; ssDAF12 agonist: -1.2; hgDAF12 agonist: -0.4

How did Cc1ccc(NC(=O)CN(C)CC(=O)N(CC(C)C)c2c(N)n(CC(C)C)c(=O)[nH]c2=O)c(C)c1 do in these assays?
hcDAF-12 act: -1.1; DAX1 inh-1: 0.1; DAX1 inh-2: 0.4; ssDAF12 agonist: -1.1; hgDAF12 agonist: -1.5

What do the screens show for `COc1ccc(Cl)cc1NC(=O)c1[nH]nc(OC)c1[N+](=O)[O-]`?
hcDAF-12 act: 6.7*; DAX1 inh-1: 0.4; DAX1 inh-2: -0.8; ssDAF12 agonist: -0.3; hgDAF12 agonist: 3.4; LXRb hcDAF ctr: -0.2; hcDAF12 ag: 5.0

What do the screens show for `C/C(=N\Nc1ccc(Cl)cc1)c1ccncc1`?
hcDAF-12 act: 1.6; DAX1 inh-1: -0.1; DAX1 inh-2: 0.7; ssDAF12 agonist: -0.7; hgDAF12 agonist: 1.8

Results for O=C(Nc1ccc2c(c1)OCO2)c1noc2c1CCCCC2 ?
hcDAF-12 act: 9.0*; DAX1 inh-1: 4.4*; DAX1 inh-2: 0.5; ssDAF12 agonist: 0.2; hgDAF12 agonist: 12.2*; LXRb hcDAF ctr: 1.3; hcDAF12 ag: 6.1*

Results for Cc1cccc(-n2ncc3c(NCCCO)ncnc32)c1 ?
hcDAF-12 act: 6.6*; DAX1 inh-1: 3.6; DAX1 inh-2: 0.5; ssDAF12 agonist: 0.1; hgDAF12 agonist: 12.2*; LXRb hcDAF ctr: 0.7; hcDAF12 ag: 3.5

Results for O=C(NCCN1CCc2ccccc2C1)C1CCN(S(=O)(=O)N2CCC3(CC2)OCCO3)CC1 ?
hcDAF-12 act: 7.5*; DAX1 inh-1: -0.5; DAX1 inh-2: -1.6; ssDAF12 agonist: 0.6; hgDAF12 agonist: 1.4; LXRb hcDAF ctr: -0.1; hcDAF12 ag: 0.8

Results for Cc1ccc(OCC(=O)N/N=C\c2ccc(O)cc2)c([N+](=O)[O-])c1 ?
hcDAF-12 act: -1.5; DAX1 inh-1: -0.1; DAX1 inh-2: -0.8; ssDAF12 agonist: -1.5; hgDAF12 agonist: 0.9
